# Only some compounds are listed: those with a hit (about 2.6% of all), similar ones and a draw of the others.
# HSP90 inh: HSP90 refolding inhibition in rabbit reticulocyte lysate. luciferase refolding luminescence, 3 h. inhibition, % at 5.6 µM. 290,000 compounds, 0.91% hits. AID 1789;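 active = inhibition above the screen-wide mean plus 3 SD, computed separately per campaign, cut at about 16% in these data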;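 also: 0% = DMSO wells and 100% = 60 µM geldanamycin wells; inhibitors lower the luminescence because luciferase stays unfolded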
# aDG glyco act: alpha-DG glycosylation activation. Pro5-aDG cells, alpha-DG glycosylation AlphaScreen (IIH6); 0% Pro5, 100% B10-LARGE cell signal. activation, % at 10 µM. 360,000 compounds, 0.22% hits. AID 624168;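 active = activation of at least 8% versus controls, or a plate z-score of at least 8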;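 also: Pro5 are CHO cells carrying HIG-tagged alpha-DG that lacks glycosylation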
# TROY NFkB inh: blocks TROY-dependent signaling in reporter cells | inhibition, % at 10 µM | Q293 LMP1-TROYcd NF-kB luciferase reporter, 4 h | 360,000 compounds, 0.98% hits;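 active = compounds whose plate-normalised and pattern-corrected inhibition of the luciferase reporter signal at the single screening dose is 50% or more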
# LMP1 NFkB inh: inhibitors of Epstein-Barr LMP1-induced NF-kappaB reporter. inhibition, % at 12.5 µM. 350,000 compounds, 0.69% hits. AID 504558. LMP1-induced NF-kappaB luciferase reporter cells, luminescence; in the data active = inhibition above about 41%;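 also: 0% = neutral control wells and 100% = reference inhibitor control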
# LGR2 inh: Drosophila LGR2 receptor signaling inhibition; AID 720647; HEK293 LGR2, CRE-luciferase, bursicon-stimulated, 4 h; 380,000 compounds, 0.35% hits; inhibition, % at 9.99 µM;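 active = drop in luminescence signal, shown as inhibition above about 50% in the replicate tests, limit read from the data, passing the limit was not always enough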;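 also: agonist challenge used bursicon conditioned medium at about half maximal strength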
# TWEAK-Fn14 inh: TWEAK-Fn14 signaling inhibition; 360,000 compounds, 2% hits; TWEAK-stimulated Fn14 reporter cells, luciferase luminescence, 8 h; AID 1159606; inhibition, % at 10 µM; in the data active = inhibition above about 50%
# Numbers without * were called inactive; . = no result shown; ! = not active in a repeat.
SMILES,HSP90 inh,aDG glyco act,TROY NFkB inh,LMP1 NFkB inh,LGR2 inh,TWEAK-Fn14 inh
COc1ccc(NC(=O)CCCC(=O)NCCc2ccc(OC)c(OC)c2)cc1,3.0,0.0,-13.1,5.2,-0.6,88.8*
C#CCOCCOCCOCCNc1nc(N2CCN(C(=O)CCCCCCCCCCNC(=O)Cn3cc(C[C@@H](C)O)nn3)CC2)nc(N2CCN(C(=O)CCCCCCCCCCNC(=O)[C@@H]([C@H](C)O)n3cc(C)nn3)CC2)n1,.,0.1,-19.1,-29.6,.,83.8*
COc1ccc(/C=C/c2ccc3cccc(O)c3n2)cc1Br,0.0,0.0,54.1*,4.2,-63.2,72.2*
CCOC(=O)C1CCCN(c2ncnc3c2cnn3-c2ccc(Cl)cc2)C1 (stereo not drawn),2.9,0.0,42.9,12.8,-35.5,63.1*
CO[C@@H]1CN(C)C(=O)c2ccc(NC(=O)C3CC3)cc2OC[C@@H](C)N(Cc2ccccc2)C[C@@H]1C,.,.,.,.,20.2,.
O=C(Nc1ccc(N2CCOCC2)cc1)c1nc2ccccc2s1,-1.2,-0.3,54.8*,19.9,29.3,40.3
Cc1ccc(Cl)cc1NC1=C/C(=N\S(=O)(=O)c2cccs2)c2ccccc2C1=O,7.5,-0.6,70.6*,59.5*!,105.5*,99.7*
Cc1cc2sc3ccc(C#CC4(O)CCCCC4)cc3c(=O)c2cc1C,.,1.0,89.6*,77.6*,.,106.3*
CCCC(=O)N1CC2(C1)CN(C(=O)CC)[C@@H](CO)c1c2c2ccc(OC)cc2n1C,.,.,.,.,0.8,.
Cc1cc(C)nc(SCC(=O)OCN2C(=O)c3ccccc3C2=O)n1,2.0,-0.4,-20.4,85.4*,.,-0.3
COc1ccc(-c2csc(Nc3ccc(C)cn3)n2)cc1,1.1,-0.1,-71.9,-20.5,-23.5,17.9
CCSc1ccc2nnc(-c3cccs3)n2n1,2.1,0.0,-20.2,5.7,-10.8,4.9
CO[C@H]1CN(C)C(=O)c2cc(NC(=O)Cc3ccccc3)ccc2OC[C@@H](C)N(CC2CC2)C[C@@H]1C,.,.,.,.,-10.1,.
COc1ccc(CC(=O)N2CCCc3ccccc32)cc1,3.5,-0.1,35.5,1.1,.,50.3*
Cc1nc(-c2ccccc2)cn(O)c1=O,2.6,0.3,5.9,0.3,19.8,64.5*
Cc1cc(C)cc(OCC(=O)Nc2cccc(-c3nnc(-c4ccco4)o3)c2)c1,4.8,0.0,56.6*,13.7,34.3,67.9*
Cc1cc(C(=O)Nc2ccc3c(c2)C(=O)N(C)[C@H]2CC[C@@H](CC(=O)N[C@@H](C)c4ccccc4)O[C@H]2CO3)no1,.,.,.,.,15.2,.
COc1ccc2cc3c(N)nn(C(=O)c4ccccc4[N+](=O)[O-])c3nc2c1,-3.4,0.3,28.8,63.0*,.,81.9*
COc1ccc(C(=O)Nc2ccc3nc(N4CCOCC4)sc3c2)cc1OC,.,-0.1,29.3,-2.2,-3.4,-12.3
N/C(=N\OC(=O)Cc1ccc(-c2ccccc2)cc1)c1ccccn1,1.6,0.6,70.2*,3.1,.,70.4*
Cc1nn(CCc2nn[nH]n2)c2nc(-c3ccc(Br)cc3)cc(C(F)(F)F)c12,-3.3,0.0,52.9*,-8.2,10.3,32.2
COC(=O)c1cn(NC(=O)c2cc([N+](=O)[O-])ccc2F)c(=O)c2ccccc12,-2.0,-0.6,9.4,85.9*,17.4,67.6*
CC[C@H](C)Cc1cn([C@@H](CCCN=C(NC(=O)OC(C)(C)C)NC(=O)OC(C)(C)C)C(=O)NCCCCCCCCCCC(=O)N2CCN(C(=O)OC(C)(C)C)CC2)nn1,.,0.9,81.0*,3.2,.,59.9*
COc1cccc(CN2CC3(CN(Cc4ccccn4)C3)c3c([nH]c4cc(OC)ccc34)[C@H]2CO)c1,.,.,.,.,4.0,.
COc1cc(CC(=O)N2CCc3ccccc32)cc(OC)c1OC,-0.7,0.4,15.1,2.4,.,10.4
SMILES,HSP90 inh,aDG glyco act,TROY NFkB inh,LMP1 NFkB inh,LGR2 inh,TWEAK-Fn14 inh
O=S(=O)(Nc1nc2ccccc2nc1N1CCc2ccccc2C1)c1ccc(Br)cc1,16.8*,-0.1,13.5,-14.1,-22.1,78.1*
COc1ccc(-c2ccc(-c3cc(=O)oc4cc(OC)c(OC)c(OC)c34)cc2)cc1F,.,-0.1,-10.9,15.9,0.3,-4.9
CCNC1=C(Cl)C(=O)c2ccccc2C1=O,6.1,11.6*,-29.7,-0.3,.,12.0
COc1ccc(NC(=O)Nc2ccc3c(c2)C(=O)N([C@H](C)CO)C[C@H](C)[C@@H](CN(C)C(=O)Nc2cccc4ccccc24)OCCCC[C@@H](C)O3)cc1,.,.,.,.,11.0,.
COC(=O)C1CCN(C(=O)CCCOc2ccccc2)CC1,1.0,0.2,-5.3,10.2,.,50.6*
COc1cccc(-c2sc3ccccc3c2-c2ccc(OCCN(C)C)cc2)c1,.,1.2,23.0,88.6*,2.5,-9.2
CCCNC(=O)Cn1cnc2sc(C(=O)Nc3ccc4c(c3)OCO4)c(C)c2c1=O,-0.3,0.2,-25.9,-9.9,-7.9,-12.1
Cc1cccc(NC(=O)Nc2ccc(Cl)c(Cl)c2)n1,2.8,0.0,17.9,-25.2,-28.3,57.6*
Clc1ccccc1OCCn1cnc2ccccc21,4.1,0.4,-65.2,-23.2,.,-29.9
COc1ccc(NC(=O)CN2C(=O)NC3(CCCC3)C2=O)c(OC)c1,-1.6,0.1,7.4,-9.9,-18.2,81.2*
COc1cc(/C=C2/SC(=S)N(Cc3ccccc3)C2=O)cc(Cl)c1O,-3.7,0.0,50.6*,10.8,8.8,65.4*
CC(=O)c1c(C)[nH]c(C(=O)OCC(=O)Nc2ccc(Cl)c(S(=O)(=O)N(C)C)c2)c1C,-2.1,0.4,22.1,10.4,15.4,54.2*
O=C(Cc1ccccc1)N1CC(=O)N2[C@H](CO)[C@H](c3ccc(Br)cc3)[C@@H]2C1,.,.,.,.,2.3,.
CC(C)CC(NS(=O)(=O)c1ccccc1)C(=O)O (stereo not drawn),5.5,-0.2,4.5,-5.2,.,-27.5
FC(F)(F)c1cccc(CC2CN(Cc3ccccc3)Cc3ccccc3N2c2cc(Cl)cc(Cl)c2)c1 (stereo not drawn),.,0.1,34.5,-5.4,102.3*,91.4*
C[C@H](CO)N1C[C@H](C)[C@H](CN(C)Cc2ccc3c(c2)OCO3)Oc2ccc(NC(=O)Nc3ccc(C(F)(F)F)cc3)cc2C1=O,.,.,.,.,4.1,.
CCC(=O)N1[C@@H](CO)[C@@H](c2ccccc2)C12CN(Cc1cccnc1)C2,.,.,.,.,-30.3,.
Cc1ccc(S(=O)(=O)N(C)C[C@@H]2Oc3ccc(NC(=O)C4CC4)cc3C(=O)N([C@@H](C)CO)C[C@H]2C)cc1,.,.,.,.,-1.8,.
C[C@@H]1CN([C@H](C)CO)C(=O)Cc2cc(NC(=O)Cc3ccccc3)ccc2O[C@H]1CN(C)C,.,.,.,.,-16.8,.
CCCNC(=O)C[C@@H]1C[C@H]2c3cc(NC(=O)Cc4ccncc4)ccc3O[C@H]2[C@@H](CO)O1,.,.,.,.,-5.2,.
O=C(C[C@H]1CC[C@H]2[C@@H](COC[C@@H](O)CN2Cc2nccs2)O1)NCc1ccccc1,.,.,.,.,-1.8,.

# Compound activity: PubChem BioAssay, several laboratories
